Assay outcomes: PubChem, National Center for Advancing Translational Sciences (NCATS)
AMA1 RON2 block = inhibitors of Plasmodium falciparum AMA1-RON2 interaction; AlphaScreen AMA1-biotinylated RON2 peptide binding; Potency, µM (highest dose often 58.2 µM), usual class: inhibitors; hit rate 0.2% among 360,000; AID 720542; also: nearly all actives have a fitted effect of over 45% in size
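AMA1 (3D7) with his tag at 25 nM final met compounds first, then biotinylated RON2 peptide at 25 nM; detection used donor plus acceptor beads, 10 µg/mL apiece, read by AlphaScreen after 30 min at room temperature.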
SARS PLP yeast = SARS-CoV PLP inhibition in yeast; S. cerevisiae expressing SARS-CoV PLpro, growth rescue; Potency, µM (doses to about 32.9 µM), hits mostly activators; hit rate 0.19% among 330,000; calls by dose curve; also: nearly all actives have a fitted effect of over 55% in size
Pf growth 96h = inhibits malaria parasite growth, 96 h | P. falciparum luciferase reporter growth, 96 h | Potency, µM (titrated, usually from 28.7 µM), actives largely listed as inhibitors | hit rate 6.9% among 320,000
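Readout is luminescence from an integrated firefly luciferase in P. falciparum. Red cells, 2% hematocrit and 0.05% parasitemia final, were cultured with compound through two parasite generations (96 hours) at 37 C, 5% CO2.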
Cycloheximide cs = counter-screen hit for Shiga toxin inhibitors, cycloheximide. cell reporter, cycloheximide protein synthesis inhibition counterscreen. max response, %. hit rate 12% among 300,000. AID 2314; in the data active = max response mostly above about 13%, no sharp cut-off; inactive = mostly below about 14%; also: read at 38.3 µM for the half of the compounds with a filed dose
Pf growth 48h = P. falciparum growth inhibition at 48 hours (one generation); P. falciparum luciferase growth in erythrocytes, 48 h; Potency, µM (doses to about 28.7 µM), most hits filed as inhibitors; hit rate 5.9% among 310,000; AID 504832
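Parasite viability was followed by luminescence of a genomically integrated firefly luciferase. Cultures held 0.1% parasitemia at 2% hematocrit (final), incubated under 5% CO2 at 37 C.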
Shiga inhibitor = inhibitors of Shiga toxin in Vero cells; Vero cells, Shiga toxin protein synthesis inhibition reporter; inhibition, % at 38.7 µM; hit rate 9.2% among 290,000; in the data active = inhibition mostly above about 28%, no sharp cut-off; inactive = mostly below about 43%
Large screens that a line does not name were inactive. Shown are actives, neighbours in structure and some others; about 19% of the full set was active somewhere. Unless noted, calls follow the shape of the dose curve; as a rule, active = well fitted curve in the direction sought with a large enough effect; inconclusive = small, poorly fitted or top-dose-only effect, or another doubt; inactive = no such curve, though single readings can be large; an effect the other way counts as inactive or inconclusive.

O=C(NC(=S)Nc1ccc(-c2ccccc2)cc1)c1ccccc1	none (no result: SARS PLP yeast, Pf growth 96h, Cycloheximide cs, Pf growth 48h, Shiga inhibitor)
OCc1cnc[nH]1	Pf growth 96h 9.3µM, Pf growth 48h inconclusive
CCc1nc(-c2ccc(OC)c(OC)c2)cc2cc(OC)c(OC)cc12	Pf growth 96h 9.3µM
O=C(NCCCN1CCCC1=O)C1CCC(CNS(=O)(=O)c2ccc(Cl)cc2)CC1 (stereo not drawn)	Pf growth 96h 12µM
O=C(COC(=O)/C=C/c1ccco1)NCCN1C(=O)CSC1=O	none (no result: SARS PLP yeast, Pf growth 96h, Cycloheximide cs, Pf growth 48h, Shiga inhibitor)
O=C(CSc1ncn[nH]1)Nc1nc(-c2ccccc2)ns1	Cycloheximide cs 34, Shiga inhibitor 49 (no result: Pf growth 96h)
COc1ccc(C(=O)N(Cc2cccs2)C2CCS(=O)(=O)C2)cc1 (stereo not drawn)	Pf growth 96h inconclusive
CCCN(C(=O)COc1ccc(C(C)=O)cc1OC)C1CCS(=O)(=O)C1 (stereo not drawn)	none (no result: Cycloheximide cs, Shiga inhibitor)
COc1ccc(/C=C2/SC(=S)N(CCCC(=O)Nc3ccc(O)cc3)C2=O)cc1OC	Pf growth 96h 12µM
O=S(=O)(O)O	none (no result: AMA1 RON2 block, SARS PLP yeast, Cycloheximide cs, Shiga inhibitor)
CC(=O)c1cccc(NC(=S)NNC(=O)c2ccco2)c1	Pf growth 96h inconclusive, Cycloheximide cs 21
FC(F)Oc1ccc(NC(=S)NCc2ccccc2)cc1	Cycloheximide cs 11.3, Shiga inhibitor 36.8
O=C(CSc1ccc(-c2cccc([N+](=O)[O-])c2)nn1)N1CCCC1	Pf growth 96h inconclusive
Cc1occc1-c1nnc(SCC(=O)c2ccc(Cl)cc2)n1CC1CCCO1 (stereo not drawn)	none
CCc1nn(C(C)C(=O)NCc2cccc(Cl)c2)c(=O)c2cc3occc3n12 (stereo not drawn)	none
COc1ccc(CN2CN(S(=O)(=O)c3ccccc3)c3nc4ccccc4nc32)cc1	Pf growth 96h inconclusive, Cycloheximide cs 33, Pf growth 48h inconclusive, Shiga inhibitor 112
CCCCC(=O)NC(=S)Nc1cccc(NC(=O)CC)c1	none
COC(=O)Cc1csc(Nc2ccccc2Cl)n1	Pf growth 96h inconclusive, Cycloheximide cs 35.8, Shiga inhibitor 51.7
COc1ccc(C(=O)NC(=S)N2CC(C)OC(C)C2)cc1OC (stereo not drawn)	Pf growth 96h 5.2µM
CNC(=S)N(CCc1cccc(C)c1)Cc1cc2cc(OC)c(OC)cc2[nH]c1=O	none
CCOc1ccc(OCCC(=O)Nc2ccc(N3CCOCC3)cc2N2CCOCC2)cc1	none (no result: SARS PLP yeast, Pf growth 96h, Cycloheximide cs, Pf growth 48h, Shiga inhibitor)
CCCC/C=C/[C@@H](c1ccccc1)C1COC(=O)CC1O (stereo partly drawn)	none (no result: AMA1 RON2 block, SARS PLP yeast, Pf growth 96h, Pf growth 48h)
CCOc1cc(/C=C/c2ccc3cccc([N+](=O)[O-])c3n2)cc(Cl)c1O	Pf growth 96h inconclusive, Cycloheximide cs 11, Pf growth 48h 9.3µM
CCC(C)[C@H]1CN=C(N)N1CCc1cccc2ccccc12 (stereo partly drawn)	none (no result: SARS PLP yeast, Pf growth 96h, Cycloheximide cs, Pf growth 48h, Shiga inhibitor)
Cc1ccc(CSc2ncnc3c2cnn3-c2ccc(C)cc2)cc1	Cycloheximide cs 15.3
CCCOc1ccc(NC2=CC(=O)CC(C)(C)C2)cc1	Cycloheximide cs 17 (no result: Pf growth 96h)
COc1ccc(C(=O)NC2CCCCCC2)cc1OC1CCN(C(C)=O)CC1	Pf growth 96h inconclusive
COc1cc(NC(=O)c2oc3ccccc3c2C)ccc1NC(=O)c1ccco1	Cycloheximide cs 29, Shiga inhibitor 63
O=C(CCCC(=O)N/N=C\c1ccccn1)N/N=C\c1ccccn1	Pf growth 96h inconclusive
O=C(NCc1ccc2c3c(cccc13)C(=O)N2)c1cccs1	none
Cc1ccc(SCCNC(=O)CN(c2ccc3c(c2)OCO3)S(C)(=O)=O)cc1	Pf growth 48h inconclusive (no result: Pf growth 96h)
COc1ccc(N2CCN(C(=O)CCS(=O)(=O)c3ccc4c(c3)NC(=O)C(C)S4)CC2)cc1 (stereo not drawn)	Pf growth 96h 9.3µM, Pf growth 48h inconclusive
CCn1c(COc2ccccc2C)nc2ccccc21	Pf growth 96h inconclusive, Cycloheximide cs 33, Shiga inhibitor 39
O=C(O)c1ccc(Cl)c(S(=O)(=O)Nc2ccc3cn[nH]c3c2)c1	none
CCOC(=O)c1cc(=O)c2c([N+](=O)[O-])ccc(OC)c2o1	none
